Active and inactive are the calls of the source.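 The calls were made as follows, unless noted: active = NADPH fluorescence slope more negative than the mean of all samples by about 3 SD, 99.7% confidence; inactive = the rest.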
Key:
[1] = inhibitors of TNFa-induced NFkB p65 translocation, primary screen, imaging, HUVEC, MLSMR starter and 10KST1 sets (AID 438;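 active = inhibition above 20% together with a positive visual image hit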;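 also: compound added about 3h40 before a 20 min TNFalpha stimulation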;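 as to inhibition: signal is the nuclear over cytoplasmic p65 intensity ratio per well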); conditions: HUVEC TNFa-induced p65 nuclear translocation; cell count: measured here: nuclei count (cytotoxicity indicator), at 2.08 µM unless noted; inhibition: at 2 µM, stronger effect = higher value unless noted
[2] = inhibitors of mutant huntingtin aggregation, primary screen, imaging, exon1htt(103Q)mCFP cells, high-content imaging (AID 483;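 active = visual image review flags a hit and inhibition of aggregation exceeds 20%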;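 also: compound exposure lasted 3 days before fixation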;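 as to nuclei count: percent of the per-plate median nuclei count of sample wells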); conditions: exon1htt(103Q)mCFP cell line, aggregate imaging, at 2 µM; inhibition of aggregation: stronger effect = higher value; nuclei count: measured here: cell count, toxicity
[3] = inhibitors of E-selectin induction by TNFa, primary screen, imaging, HUVEC, immunofluorescence, MLSMR starter and 10KST1 sets (AID 487;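 active = visually confirmed hit in the image check and inhibition above 20%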;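 as to inhibition: signal is fraction of cell area covered by stained E-selectin grains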;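 as to nuclei count: 100% = median nuclei count of all wells on the same plate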); conditions: HUVEC TNFalpha-induced E-selectin immunofluorescence imaging, at 2 µM; inhibition: stronger effect = higher value; nuclei count: measured here: cell number, toxicity
[4] = target: Voltage-gated potassium channel subunit beta-2 (Rattus norvegicus) (UniProt P62483); assay: KvBeta enzyme negative modulators, primary screen, biochemical, NADPH fluorescence (AID 622;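 active = fluorescence slope higher than the sample average by over 3 SD, cut at about -0.22 in these data, passing the limit was not always enough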;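 also: slope of raw intensity against log time taken from 70 to 1610 s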); conditions: recombinant KvBeta, 4-cyanobenzaldehyde reduction, at 10 µM, stronger effect = higher value
[5] = target: Voltage-gated potassium channel subunit beta-2 (Rattus norvegicus) (UniProt P62483); assay: KvBeta positive modulators, primary screen, biochemical, NADPH fluorescence (AID 623); conditions: Recombinant KvBeta, NADPH fluorescence decrease slope, 10 min; at 10 µM; stronger effect = lower value;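 also: fluorescence intensity change per second fitted from 20 to 320 s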
[6] = target: Alpha-2C adrenergic receptor (Homo sapiens) (UniProt P18825); assay: modulators of alpha2C/GIRK thallium flux, primary screen, cell-based, HEK293 alpha2C/GIRK1/2 (AID 624;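 active = fluorescence slope after compound addition differing from the mean of all screened samples at 99.7% confidence, in either direction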;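 also: slope of fluorescence ratio to pre-addition baseline per second over 15 to 24 s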); conditions: thallium flux BTC fluorescence, at 10 µM, actives lie on both sides
[7] = inhibitors of Sendai virus-induced IRF3 signaling, primary screen, TLR/RLR signaling modifier project, cell-based, Sendai virus stimulus, luciferase, 10K MLSCN set (AID 602276;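 active = inhibition at or above 50% at 10 µM; inactive = inhibition below 50%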;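 also: firefly luciferase from ISG56 promoter only with Renilla not read in this screen; 0% = Sendai virus plus DMSO and 100% = medium plus DMSO without virus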); conditions: HEK293 RL24 IRF3 luciferase reporter, at 10 µM, stronger effect = higher value
[8] = inhibitors of poly I:C-induced TLR3 signaling, primary screen, cell-based, poly I:C stimulus, luciferase, 10K MLSCN set (AID 602277;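 active = inhibition of the reporter signal at or above 50%; inactive = inhibition below 50%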); conditions: HEK293-TLR3 RL24 IRF3 luciferase reporter, at 10 µM, stronger effect = higher value
[9] = target: Muscarinic acetylcholine receptor M4 (Homo sapiens) (UniProt P08173); assay: compounds altering M4/GIRK thallium flux, either direction, primary screen, M4 allosteric agonist project, cell-based, HEK293 M4/GIRK, BTC-AM (AID 625;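 active = fluorescence slope after compound addition differing from the mean of all tested samples at 99.7% confidence, mostly higher but some lower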;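 also: thallium influx through GIRK channels coupled to M4 in HEK293 cells with BTC-AM dye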); conditions: at 10 µM, actives lie on both sides
[10] = inhibitors of larval lipid processing in zebrafish, primary screen, whole organism, PED6 fluorescence, gall bladder and intestine (AID 686;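 active = a full or partial loss of lipid-probe fluorescence in the fish gall bladder, intestine or both, judged by eye; inactive = no fluorescence loss, or compound toxic to the fish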;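 also: larvae 5 to 7 days old with five fish per well; signal comes from phospholipase A2 cleavage of quenched PED6 carried via bile; overnight exposure to compound and PED6 before scoring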); conditions: Zebrafish larvae PED6 lipid processing, fluorescence scoring

Voltage-gated potassium channel subunit beta-2 (Rattus norvegicus), sequence (P62483 whole entry, looked up): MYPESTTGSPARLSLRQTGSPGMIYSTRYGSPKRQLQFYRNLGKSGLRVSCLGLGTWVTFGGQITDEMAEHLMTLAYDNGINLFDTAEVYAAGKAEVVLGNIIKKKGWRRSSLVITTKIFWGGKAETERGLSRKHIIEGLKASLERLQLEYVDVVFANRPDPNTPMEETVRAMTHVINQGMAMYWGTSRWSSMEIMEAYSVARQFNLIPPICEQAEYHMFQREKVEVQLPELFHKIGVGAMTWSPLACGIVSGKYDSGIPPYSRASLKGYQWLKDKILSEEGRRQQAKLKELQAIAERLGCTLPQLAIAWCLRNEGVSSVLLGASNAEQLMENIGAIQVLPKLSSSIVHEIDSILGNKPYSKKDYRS
Alpha-2C adrenergic receptor (Homo sapiens), sequence (P18825 whole entry, looked up): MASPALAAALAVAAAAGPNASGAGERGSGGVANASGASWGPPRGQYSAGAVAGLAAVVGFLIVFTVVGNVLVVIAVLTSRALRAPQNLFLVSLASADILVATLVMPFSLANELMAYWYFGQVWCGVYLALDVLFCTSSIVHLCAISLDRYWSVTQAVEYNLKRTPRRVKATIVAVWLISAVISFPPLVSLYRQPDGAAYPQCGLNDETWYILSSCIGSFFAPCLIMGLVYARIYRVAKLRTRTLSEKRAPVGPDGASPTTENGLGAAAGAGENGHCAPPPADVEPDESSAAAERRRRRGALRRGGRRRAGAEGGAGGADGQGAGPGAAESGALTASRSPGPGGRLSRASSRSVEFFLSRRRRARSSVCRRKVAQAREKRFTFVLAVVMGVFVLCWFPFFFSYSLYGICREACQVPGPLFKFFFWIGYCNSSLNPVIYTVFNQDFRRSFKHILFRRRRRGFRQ
Muscarinic acetylcholine receptor M4 (Homo sapiens), sequence (P08173 whole entry, looked up): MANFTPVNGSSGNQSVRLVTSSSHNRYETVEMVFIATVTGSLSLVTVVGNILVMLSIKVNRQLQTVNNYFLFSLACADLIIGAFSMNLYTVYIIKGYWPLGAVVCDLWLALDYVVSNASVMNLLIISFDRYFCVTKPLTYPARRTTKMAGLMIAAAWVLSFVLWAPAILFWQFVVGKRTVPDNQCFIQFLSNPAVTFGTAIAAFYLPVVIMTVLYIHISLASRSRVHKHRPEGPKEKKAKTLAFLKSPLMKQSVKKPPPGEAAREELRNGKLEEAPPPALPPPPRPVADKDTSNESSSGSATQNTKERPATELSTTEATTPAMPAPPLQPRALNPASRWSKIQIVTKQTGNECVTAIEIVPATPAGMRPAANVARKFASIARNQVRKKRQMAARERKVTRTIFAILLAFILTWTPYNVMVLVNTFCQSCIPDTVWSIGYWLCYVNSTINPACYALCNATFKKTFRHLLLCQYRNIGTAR

Row | SMILES | cell count [1] | inhibition [1] | inhibition of aggregation [2] | nuclei count [2] [%] | inhibition [3] | nuclei count [3] [%] | fluorescence slope [4] | NADPH fluorescence slope [5] | slope [6] | inhibition [7] | inhibition [8] | fluorescence slope [9] | outcome [10]
1 | CCN1CCN(C(=O)COc2cc(=O)n(CC)c3ccccc23)CC1 | 357 | 0% (inactive) | -14.7% (inactive) | 99.2 | -7.3% (inactive) | 115 | -0.386 (inactive) | -4.3e-05 (inactive) | 0.00614 (inactive) | 3.27% (inactive) | 36.3% (inactive) |  | 
2 | COc1ccccc1N1CCN(Cc2c(F)cccc2F)CC1 | 410 | -1.1% (inactive) | 13.8% (inactive) | 98.7 | -26.3% (inactive) | 118 | -0.431 (inactive) | -1.4e-05 (inactive) | 0.00585 (inactive) | 15.2% (inactive) | 27.3% (inactive) |  | 
3 | Cc1ccc(-c2nc(CS(=O)CC(=O)N3CCC4(CC3)OCCO4)c(C)o2)cc1 (stereo not given) | 704 | -30.6% (inactive) | -2.4% (inactive) | 99.4 | -4.2% (inactive) | 101 | -0.62 (inactive) | -2.5e-05 (inactive) | 0.00606 (inactive) | 16.5% (inactive) | 19.1% (inactive) |  | 
4 | CC1(C)Cc2c(sc3c2C(=O)NC(c2cccnc2)N3)CO1 (stereo not given) | 328 | 6.5% (inactive) | 6% (inactive) | 98.3 | 4.5% (inactive) | 106 | -0.584 (inactive) | -3.1e-05 (inactive) | 0.00356 (inactive) | 3.52% (inactive) | 5.63% (inactive) |  | 
5 | Cc1ccnc(-n2c(-c3ccco3)nc3ccccc3c2=O)c1 | 445 | 10.2% (inactive) | -19.2% (inactive) | 115 | -4.3% (inactive) | 106 | -0.508 (inactive) | -3.8e-05 (inactive) | 0.0068 (inactive) | 6.03% (inactive) | -0.166% (inactive) |  | 
6 | CCCCn1c(O)c(C=NC2CCCCC2N)c(=O)[nH]c1=O (stereo not given) | 747 | -6% (inactive) | 4.3% (inactive) | 113 | -67.3% (inactive) | 119 | -0.61 (inactive) | -4e-05 (inactive) | 0.00682 (inactive) | 8.89% (inactive) | 26.1% (inactive) |  | 
7 | C(#CCN1CCOCC1)COCC#Cc1ccccc1 | 422 | 1.2% (inactive) | 12.8% (inactive) | 94.4 | -4.6% (inactive) | 112 | -0.622 (inactive) | -5e-05 (inactive) | 0.00639 (inactive) | 8.54% (inactive) | 30.6% (inactive) |  | 
8 | CC(C)(C)C(O)C(Oc1ccc(Cl)cc1)n1cncn1 (stereo not given) | 268 | 4.3% (inactive) | 5.1% (inactive) | 93 | -5.1% (inactive) | 131 | -0.592 (inactive) | -2.7e-05 (inactive) | 0.00646 (inactive) | 15.5% (inactive) | 32.5% (inactive) |  | 
9 | CCOC(=O)c1cccc([P+](=O)O)c1 | 570 | 0% (inactive) | 1.9% (inactive) | 95.2 | -41.6% (inactive) | 106 | -0.582 (inactive) | -3.4e-05 (inactive) |  | -12.3% (inactive) | -3.34% (inactive) | 0.00773 (inactive) | 
10 | COc1ccc(CCn2c(O)c(C=NCc3cccnc3)c(=O)[nH]c2=O)cc1OC | 716 | -1.7% (inactive) | -17.3% (inactive) | 111 | 72.3% (active) | 90.2 | -0.629 (inactive) | 1.1e-05 (inactive) | 0.00366 (inactive) | 19.4% (inactive) | 18.7% (inactive) |  | 
11 | CCOc1cccc(N2C(=O)CC(=O)NC2=O)c1 | 351 | -3.3% (inactive) | -8.7% (inactive) | 109 | -63.8% (inactive) | 107 | -0.524 (inactive) | -1.6e-06 (inactive) | 0.00568 (inactive) | 2.1% (inactive) | 3.82% (inactive) |  | 
12 | COc1cc(/C=N/n2cnnc2)ccc1OC(=O)N(C)C | 615 | -19.9% (inactive) | -14.7% (inactive) | 114 | -3.5% (inactive) | 98.1 | -0.436 (inactive) | 3.1e-05 (inactive) |  | 13% (inactive) | 20.9% (inactive) | 0.0081 (inactive) | 
13 | COc1ccccc1N(CC(=O)NC1CCCCC1)C(=O)c1cnn(C(C)C)c1 | 526 | 2.5% (inactive) | 3.2% (inactive) | 102 | -128% (inactive) | 157 | -0.598 (inactive) | 9.1e-06 (inactive) | 0.00634 (inactive) | -9.99% (inactive) | -3.91% (inactive) |  | 
14 | CNP1(NC)=NC(C(F)(F)F)=NC(C(F)(F)F)=N1 | 338 | -24% (inactive) | 6.8% (inactive) | 112 | -0.4% (inactive) | 89.8 | -0.447 (inactive) | -3.2e-05 (inactive) | 0.00454 (inactive) | -2.73% (inactive) | 97.8% (active) |  | inactive

Source: PubChem BioAssay
